Sm TGR block: blocks Schistosoma mansoni thioredoxin glutathione reductase. Q962Y6. AID 485364. Potency, µM (doses to about 114 µM), for the others: at the highest dose activity change, negative = inhibition, hits mostly inhibitors. 3% of 360,000 active. purified TGR, DTNB reduction, TNB absorbance 405 nm; note: % is set by controls: 0 for no effect and ±100 for the full control effect; nearly all actives have a fitted effect of over 60% in size
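First, TGR (20 nM dispensed) and NADPH were mixed with compound. Second, a 15 min room-temperature incubation followed. Third, further NADPH and then DTNB were added to start the reaction. Finally, TNB absorbance was monitored kinetically.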
Pf growth 96h: P. falciparum growth inhibition at 96 hour, primary screen for plastid delayed-death inhibitors | P. falciparum luciferase reporter growth, 96 h | Potency, µM (highest dose often 28.7 µM), for the others: at the top dose activity change, negative = inhibition, actives largely listed as inhibitors | 6.9% of 320,000 active | AID 504834; note: % is set by controls: 0 for no effect and ±100 for the full control effect
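96 h incubation, 37 C, 5% CO2, of luciferase-reporter P. falciparum-infected RBCs (2% hematocrit, 0.05% parasitemia final) with test compounds; endpoint luminescence.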
SARS PLpro yeast: SARS-CoV PLP inhibition in yeast; S. cerevisiae expressing SARS-CoV PLpro, growth rescue; Potency, µM (titrated, usually from 32.9 µM), inactives show top-dose activity, positive = growth rescue, most hits filed as activators; 0.19% of 330,000 active; calls by dose curve; note: 0% is about no effect; nearly all actives have a fitted effect of over 55% in size
Pf growth 48h: P. falciparum growth inhibition at 48 hours (one generation); P. falciparum luciferase growth in erythrocytes, 48 h; Potency, µM (doses to about 28.7 µM), inactives show at the top dose activity change, negative = inhibition, most hits filed as inhibitors; 5.9% of 310,000 active; AID 504832; note: % is set by controls: 0 for no effect and ±100 for the full control effect
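Compounds are pin-transferred into medium, infected erythrocytes (2% hematocrit, 0.1% parasitemia final) are added, and plates sit one parasite generation at 37 C in 5% CO2. Detection reagent is then added and luminescence measured.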
* marks the source's active call; other numbers are inactive results; ? = inconclusive; . = not tested or not shown; ! = a repeat was not active; [ ] = another dose, or the depositor's remark. The list is not random: actives were taken first. Their share in the collection is about 12%. Unless noted, calls come from the whole dose curve; as a rule, active = well fitted curve in the direction sought with a large enough effect; inconclusive = small, poorly fitted or top-dose-only effect, or another doubt; inactive = no such curve, though single readings can be large; an effect the other way counts as inactive or inconclusive. Potency is the fitted concentration of half-maximal effect.

SMILES	Sm TGR block	Pf growth 96h	SARS PLpro yeast	Pf growth 48h
COc1ccc(C(=O)CSc2n[nH]c(-c3ccco3)n2)cc1	-29%	1.2µM*	1%	8%
Cc1ccc(S(=O)(=O)c2c(N)n(CCCN(C)C)c3nc4ccccc4nc23)cc1	-11%	?	0%	?
CCC(C)NC(=O)c1ccc2nc(CCc3ccccc3)oc2c1 (stereo unspecified)	-4%	.	.	.
COc1ccc(-c2cnnc(N/N=C/c3ccc(C)o3)n2)cc1	-11%	4.1µM*	0%	?
COc1ccc(CCNC(=O)CSc2nn(-c3ccccc3)c(=S)s2)cc1OC	-2%	?	-18%	10µM*
CCOC(=O)c1ccc(NC(=O)Cn2cccc2)cc1	?	?	?	35%
O=C1C=C(N2CCN(C3=CC(=O)CCC3)CC2)CCC1	20µM*	.	2%	7%
C=C1C(=O)[C@@]23[C@H](O)C[C@@H]4C(C)(C)CC[C@H](O)[C@@]4(C)[C@@H]2CC[C@@H]1[C@H]3O	20µM*	?	-5%	15µM*
Cc1cccc(OCC(=O)NC2CCCC2)c1	-14%	?	-2%	21%
Cc1ccc(C(=O)N2CCN(c3ccc(NC(=O)c4cccnc4Cl)cc3)CC2)cc1	-19%	-53%	-3%	?
Cc1ccc(NC2CCCN(C(=O)c3ccccn3)C2)cc1C (stereo unspecified)	-3%	13µM*	1%	2%
CC(NC(=O)c1ccc(NC2=NC3CS(=O)(=O)CC3S2)cc1)c1ccccc1 (stereo unspecified)	-15%	?	-6%	10%
CCCCOc1ccc(/C=N/Nc2cc(N3CCOCC3)nc(C)n2)cc1	7%	-18%	1%	0%
Cn1c2ccccc2c(=O)c2c(=O)n(C3CCCCC3)c(-c3ccco3)nc21	-21%	4.1µM*	11%	4.7µM*
c1ccc(CC(Nc2ccccn2)c2ccccc2)cc1 (stereo unspecified)	7%	15µM*	7%	?
Cc1cccc(CN2CCCC(C(=O)c3ccc(C(F)(F)F)cc3)C2)n1 (stereo unspecified)	7%[57.1 µM]	12µM*	-1%	2.3µM*
NC(=O)CC(NC(=O)Cc1ccc(Cl)cc1)c1ccc(NCCN2CCOCC2)c([N+](=O)[O-])c1 (stereo unspecified)	0%	?	-1%	-10%
O=C(c1ccco1)N1N=C(c2cccs2)CC1c1ccc(F)cc1 (stereo unspecified)	?	0.83µM*	-15%	.
Cc1ccc(NC(=O)COC(=O)C2CC3CCCC(C2)C3=O)c([N+](=O)[O-])c1 (stereo unspecified)	-18%	9%	2%	2%
CCOc1ccccc1NC(=O)c1ccc2c(c1)CCCN2S(C)(=O)=O	2%	.	.	.
COC(=O)c1nc(NC(=O)c2ccc(Br)cc2)n[nH]1	?	-13%	.	-7%
Cc1cccc(NC(=O)Cn2c(=O)n(CCC(=O)NC3CCCC3)c(=O)c3ccccc32)c1	-1%	2.1µM*	-4%	4%
Cc1ccc(N2C(=O)[C@@H]3[C@H](C2=O)[C@H]2C=CC=NN2[C@@H]3C(=O)Nc2ccc(Cl)cc2)cc1	-35%	75%	-4%	27%
COc1ccc(N2CCN(C(=O)CS(=O)Cc3nc(-c4ccc(OC)c(OC)c4)oc3C)CC2)cc1 (stereo unspecified)	-27%	-14%	-3%	?
CCCCCc1ccc(-c2ccc(OC)cc2)nc1	?	10µM*	-4%	-16%
SMILES	Sm TGR block	Pf growth 96h	SARS PLpro yeast	Pf growth 48h
Cc1ccc(S(=O)(=O)Nc2ccccc2CNc2ncc(Br)cc2Br)cc1	-5%	?	-5%	?
Cc1nn(-c2ccc(C(=O)O)cc2)c(C)c1Oc1ccccc1O	-1%	-25%	1%	.
CN(C)Cc1ccccc1Sc1ccc(O)cc1O	-29%	20%	13%	-7%
COc1ccc(CCN(Cc2ccccn2)C(=S)Nc2cccc(C)c2)cc1OC	18%	-24%	-1%	12µM*
CSc1cccc(CNC(=O)CC2C(=O)NCCN2CC(C)(C)C)c1 (stereo unspecified)	40µM*	6%	-1%	9%
COC(=O)C1=C(c2ccc(F)cc2OCc2ccccc2)C[C@@H]2CC[C@H]1N2C(=O)NCc1ccc(C(F)(F)F)cc1	.	.	0%	.
Cc1cc(N2CCCC(C(=O)Nc3cccc(Cl)c3)C2)n2ncnc2n1 (stereo unspecified)	0%	15µM*	0%	-2%
COC(=O)[C@@]1(Cc2ccc(F)cc2)[C@@H]2[C@@H](CC(=O)[C@H]2CC(=O)C(=O)N(C)C)CN1C(=O)c1ccccc1	-17%	9.3µM*	-6%	-23%
O=C(Nc1cccc(NC(=O)C2CCCO2)c1)C1CCCO1 (stereo unspecified)	?	2%	12%	42%
CCC1(C)Cc2nc3[nH]c(=S)n(-c4ccc(C)cc4)c(=O)c3cc2CO1 (stereo unspecified)	6.3µM*	-19%	10%	26%
COc1cccc(/C=C2\Oc3cc(OCC(=O)N4CCCC4)ccc3C2=O)c1OC	-8%	10µM*	11%	13µM*
CCC(C(=O)NC1C(=O)N2C(C(=O)O)=C(CSc3nnc(C)s3)CSC12)c1ccccc1 (stereo unspecified)	4µM*	-3%	-1%	-17%
O=C1c2ccccc2C(Nc2ccc3c(c2)OCCO3)N1c1ccccn1 (stereo unspecified)	-25%	32%	14%	9.3µM*
CCOc1ccc(S(=O)(=O)N(CC(=O)Nc2cccnc2)c2ccccc2)cc1	4%	.	.	.
CCN1C(=O)[C@@H]2[C@@H](c3ccc(-c4ccc(Cl)c(Cl)c4)c(OC)c3)N3CCC[C@@]3(C(=O)OC)[C@@H]2C1=O	35µM*	0.83µM*	-7%	5.2µM*
COc1ccccc1N1CCN(CCC(=O)Nc2cccc(Cl)c2)CC1	-8%	?	2%	.
CCOc1ccc(CCNC(=O)c2cccc(S(=O)(=O)N3CCCCC3)c2)cc1OCC	-3%	?	-2%	15µM*
Cn1cc(CCNCc2cn[nH]c2-c2ccc(-c3ccccc3)cc2)cn1	7%	-20%	-2%	?
CC(NCc1ccc(Cl)cc1Cl)C(O)c1ccccc1 (stereo unspecified)	7%	1.5µM*	3%	1µM*
O=C(O)c1cccc(Cn2c(Cl)c(/C=N/NC(=O)c3ccco3)sc2=O)c1	45µM*	-13%	?	-8%
OCC[C@H]1C[C@H](O)[C@@H](O)[C@]2(Cc3ccccc3CCO2)O1	-9%	-27%	-15%	9%
CCOc1ccccc1NC(=O)CC(c1ccc(F)cc1)N1Cc2ccccc2C1=O (stereo unspecified)	4%	.	.	.
Oc1c(C=Nc2ccccc2Cl)[nH]c2ccccc12	50µM*	?	0%	?
COC(=O)C1=C(c2ccccc2OCc2ccccc2)C[C@@H]2CC[C@H]1N2C(=O)NCc1cccc(C(F)(F)F)c1	1%	?	-3%	10µM*
COc1ccc(Nc2cc(C)c3c(O)cccc3n2)cc1	3%	1.7µM*	-1%	2.3µM*
CC1=NN(c2ccccc2)C(=O)/C1=C\C=C\c1ccccc1	0%	12µM*	-1%	?
O=C(c1cc(C2CC2)nn1-c1ccccc1)N1CCN(Cc2ccc(Cl)cc2)CC1	-31%	?	-4%	?
CC(=O)Nc1ccc(C(=O)CSc2nc3ccccc3n2CC(=O)N2CCCC2)cc1	8%[11.4 µM]	3.7µM*	-1%	.

Bioassay records (PubChem)
